Test [1] can be described thus: APR_HepG2_P-H2AX_72hr: Apredica 72-hour HepG2 Assay for H2AX Phosphorylation (AID 2282916).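 Also: phospho-histone H2A.x immunostain intensity per cell marking DNA damage.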 As to conditions: imaging, actives raise or lower the signal. Summed up:
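HepG2 human liver cells were exposed for 72 hr to compounds at 0.39–200 uM (10 concentrations, duplicate per plate) in 0.5% v/v DMSO. Fixed, permeabilized cells were immunolabeled for phospho-histone H2A.x with Hoechst 33342 and imaged by HCS fluorescence; bidirectional fit versus DMSO.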

The nature of test [2]: APR_HepG2_MitoMembPot_72hr: Apredica 72-hour HepG2 Assay for Mitochondrial Membrane Potential (AID 2282917). As to conditions: imaging, actives raise or lower the signal. The gist of the method:
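HepG2 cells dosed 72 hr with compound at 0.39–200 uM in duplicate, 0.5% v/v DMSO final. Mitochondria stained with 250 nM MitoTracker Red CMXRos for 30 min before formaldehyde fixation, imaged by high-content fluorescence; bidirectional fit versus DMSO.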

Test [3] in a line: APR_HepG2_MitoticArrest_72hr: Apredica 72-hour HepG2 Assay for Mitotic Arrest (AID 2282918). The settings on record: high-content imaging, actives raise or lower the signal. The gist of the method: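 HepG2 cells treated 72 h at 0.39–200 uM, 0.5% DMSO final; formaldehyde-fixed, stained with Hoechst 33342 and phospho-histone H3 antibody, imaged by high-content fluorescence; bidirectional fit versus DMSO.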

Test [4] in a line: APR_HepG2_MicrotubuleCSK_72hr: Apredica 72-hour HepG2 Assay for Microtubule CSK Stabilty (AID 2282919). The settings on record: HepG2 microtubule cytoskeleton, high-content imaging, actives raise or lower the signal. Summed up: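 HepG2 cells were exposed 72 hr to compound at 0.39–200 uM in duplicate (0.5% DMSO final), then fixed and permeabilized. Alpha-tubulin immunofluorescence was imaged by high-content microscopy, with bidirectional fitting against DMSO and taxol as positive control.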

Test [5] is described as follows: APR_HepG2_P-H2AX_24hr: Apredica 24-hour HepG2 Assay for H2AX Phosphorylation (AID 2282920). The settings on record: high-content imaging, actives raise or lower the signal. Summed up: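 HepG2 cells dosed 24 h at 0.39–200 uM (10 points, duplicate, 0.5% DMSO final). Formaldehyde-fixed and permeabilized, then immunostained for phospho-H2A.x with Hoechst. Fluorescence quantified by high-content imaging, fitted bidirectionally versus DMSO.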

The nature of test [6]: APR_HepG2_StressKinase_72hr: Apredica 72-hour HepG2 Assay for Stress Kinase (AID 2282921). The settings on record: HepG2 stress kinase (phospho-c-Jun) imaging, actives raise or lower the signal. Summed up: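 Cells were exposed for 72 h to ten concentrations (0.39–200 uM, duplicate) at 0.5% v/v DMSO final, then fixed with 3.7% formaldehyde, permeabilized and immunostained for phospho-c-Jun (Cy3 secondary) with Hoechst nuclear counterstain.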

The nature of test [7]: APR_HepG2_StressKinase_24hr: Apredica 24-hour HepG2 Assay for Stress Kinase (AID 2282922). As to conditions: HepG2 stress kinase (phospho-c-Jun) imaging, actives raise or lower the signal. Summed up: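 HepG2 cells exposed 24 h to 0.39–200 uM compound in duplicate (0.5% v/v DMSO final). Cells fixed in 3.7% formaldehyde, permeabilized and immunostained for phospho-c-Jun; read by high-content fluorescence imaging, fitted bidirectionally against DMSO.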

A short description of test [8]: APR_HepG2_p53Act_72hr: Apredica 72-hour HepG2 Assay for p53 Activation (AID 2282923).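 Also: average cellular p53 protein immunofluorescence intensity in HepG2 cells.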 As to conditions: high-content imaging, actives raise or lower the signal. The gist of the method:
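Cells were dosed for 72 hr with compounds at 0.39–200 uM in duplicate (final DMSO 0.5% v/v), then fixed in 3.7% formaldehyde, permeabilized with Triton X-100 and immunostained for p53 (Cy5) with Hoechst 33342 nuclear counterstain.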

A short description of test [9]: APR_HepG2_MitoMass_72hr: Apredica 72-hour HepG2 Assay for Mitochondrial Mass (AID 2282924).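 Also: MitoTracker Red CMXRos stain intensity per cell imaged as mitochondrial mass.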 The settings on record: high-content imaging, actives raise or lower the signal. The gist of the method:
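HepG2 cells dosed 72 hr at 0.39–200 uM (0.5% DMSO), in duplicate. MitoTracker Red CMXRos 250 nM loaded 30 min before formaldehyde fixation; high-content fluorescence imaging, bidirectional fit versus DMSO.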

Test [10] in a line: APR_HepG2_NuclearSize_72hr: Apredica 72-hour HepG2 Assay for Nuclear Size (AID 2282925). As to conditions: high-content imaging, actives raise or lower the signal. Summed up:
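HepG2 cells dosed 72 h at 0.39–200 uM (10 concentrations, duplicate) in 0.5% v/v DMSO final. Fixed, Hoechst 33342-stained nuclei imaged; nuclear diameter measured by automated image analysis. Bidirectional fit versus DMSO.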

Test [11] can be described thus: ATG_CRE_CIS: Attagene CIS-FACTORIAL HepG2 Assay for human cAMP Responsive Element (CRE) binding protein 3 (AID 2282926). The settings on record: HepG2 CRE cis-reporter, Attagene multiplexed mRNA; actives raise or lower the signal. The gist of the method:
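HepG2 cells transiently transfected with cis-element-driven multiple reporter transcription units; CRE reporter mRNA measured 24 h after dosing by RT-PCR, 6-FAM labelling, HpaI digestion and capillary electrophoresis. Bidirectional fit versus DMSO baseline.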

In test [12] the target is CCAAT/enhancer-binding protein beta (Homo sapiens) (UniProt P17676). Description: ATG_C_EBP_CIS: Attagene CIS-FACTORIAL HepG2 Assay for human CCAAT/Enhancer Binding Protein (C/EBP) beta (AID 2282927). The settings on record: HepG2 Attagene cis-factorial transcription factor reporter; actives raise or lower the signal. The gist of the method: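 Transiently transfected HepG2 (MRTU library, endogenous TF-driven promoters); 24 h dosing; total RNA → oligo(dT) RT → PCR → 6-FAM primer extension → HpaI digest → CE; fit bidirectionally vs DMSO.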

A short description of test [13]: ATG_CMV_CIS: Attagene CIS-FACTORIAL HepG2 Assay for human CMV (Internal Marker) (AID 2282928).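 Also: endpoint acts as a background internal control marker rather than a target.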 The settings on record: HepG2 CMV promoter reporter, transcription factor profiling; actives raise or lower the signal. Summed up:
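Cell system: HepG2, transiently transfected multiple reporter units under cis promoters. Exposure: 24 h. Detection: RT-PCR, FAM labeling, HpaI digestion, capillary electrophoresis. Analysis: bidirectional, DMSO baseline.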

Test [14] can be described thus: ATG_DR4_LXR_CIS: Attagene CIS-FACTORIAL HepG2 Assay for human Liver X Receptor (LXR), DR4 submotif (AID 2282929). As to conditions: HepG2 Attagene DR4 cis-reporter, mRNA transcription; actives raise or lower the signal. The gist of the method:
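Transiently transfected HepG2 liver cells; cis-regulated reporters; 24 h dosing. RT-PCR plus CE read-out of reporter mRNA. DMSO baseline, bidirectional curve fitting.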

Test [15] addresses Aryl hydrocarbon receptor (Homo sapiens) (UniProt P35869). In words: ATG_Ahr_CIS: Attagene CIS-FACTORIAL HepG2 Assay for human Aryl Hydrocarbon Receptor (Ahr) (AID 2282930). As to conditions: HepG2 AhR cis-factorial reporter transcription; actives raise or lower the signal. The gist of the method:
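Read-out: reporter mRNA quantified by RT-PCR with fluorescent primer extension and capillary electrophoresis. Human HepG2 liver cells carried transfected cis-promoter reporter units and were exposed to chemical for 24 h; gain or loss fitted relative to DMSO.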

A short description of test [16]: ATG_AP_2_CIS: Attagene CIS-FACTORIAL HepG2 Assay for human Activator Protein 2 (AP-2) (AID 2282932). The settings on record: HepG2 AP-2 cis-reporter, Attagene transcription factor profiling; actives raise or lower the signal. The gist of the method:
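Multiplexed mRNA reporter assay in HepG2: cis-regulated units report endogenous factor activity after 24 h treatment. Fluorescence from capillary electrophoresis of RT-PCR products gives the signal, with DMSO as baseline.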

Test [17] is described as follows: ATG_BRE_CIS: Attagene CIS-FACTORIAL HepG2 Assay for human Bone Morphogenetic Protein (BMP) Response Element (BRE) (AID 2282933). As to conditions: HepG2 BMP response element reporter, Attagene transcription factor profiling; actives raise or lower the signal. The gist of the method:
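A HepG2 multiplex reporter system measured inducible reporter mRNA 24 h post-dosing. Detection: RT-PCR, 6-FAM primer extension, HpaI digestion, capillary electrophoresis. Activity fitted bidirectionally relative to DMSO.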

Test [18] deals with Retinoic acid receptor alpha (Homo sapiens) (UniProt P10276). In words: ATG_DR5_RAR_CIS: Attagene CIS-FACTORIAL HepG2 Assay for human Retinoic Acid Receptor Alpha (RARE), DR5 submotif (AID 2282934).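 As to AC50: reporter responds to endogenous RAR alpha beta and gamma in HepG2 not RARA alone.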 As to conditions: HepG2 Attagene cis-factorial RARE DR5 reporter, mRNA; actives raise or lower the signal. Summed up:
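Read-out: DR5-driven reporter transcript measured by RT-PCR, 6-FAM primer extension, HpaI digest and capillary electrophoresis. Human HepG2 liver cells carry transiently transfected cis-element reporter constructs; dosing lasts 24 h. Gain or loss of signal fitted against DMSO baseline.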

A short description of test [19]: APR_HepG2_CellLoss_72hr: Apredica 72-hour HepG2 Assay for Cell Loss (AID 2282915). The settings on record: high-content imaging. Summed up: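 HepG2 cells exposed 72 h to compound at 0.39–200 uM (10 concentrations, duplicate) in 0.5% DMSO. Fixed with 3.7% formaldehyde and Hoechst 33342-stained. Imaged at 20x; nuclear count gives cell number, fitted bidirectionally versus DMSO.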

Test [20] in a line: ATG_AP_1_CIS: Attagene CIS-FACTORIAL HepG2 Assay for human Activator Protein 1 (AP-1) (AID 2282931). The settings on record: HepG2 Attagene cis-factorial AP-1 reporter mRNA; actives raise or lower the signal. The gist of the method: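 We transfected HepG2 cells transiently with a set of cis-regulated reporter transcription units, dosed them for 24 h, and quantified reporter mRNA via RT-PCR and capillary electrophoresis, scoring gain or loss of signal relative to DMSO.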

The values below come from PubChem BioAssay (EPA / NIEHS).

Where “and” joins values, the source holds several entries; their conditions need not be identical. Identical values can stand only once. More than one record can exist for a structure, and the calls need not agree. Calls of active or inactive are those of the source. The calls were made as follows: active = hit-call score of the fitted dose curve at least 0.9, where 1 is the maximum; inactive = score below 0.9.

CCAAT/enhancer-binding protein beta (Homo sapiens), sequence (P17676 whole entry, looked up): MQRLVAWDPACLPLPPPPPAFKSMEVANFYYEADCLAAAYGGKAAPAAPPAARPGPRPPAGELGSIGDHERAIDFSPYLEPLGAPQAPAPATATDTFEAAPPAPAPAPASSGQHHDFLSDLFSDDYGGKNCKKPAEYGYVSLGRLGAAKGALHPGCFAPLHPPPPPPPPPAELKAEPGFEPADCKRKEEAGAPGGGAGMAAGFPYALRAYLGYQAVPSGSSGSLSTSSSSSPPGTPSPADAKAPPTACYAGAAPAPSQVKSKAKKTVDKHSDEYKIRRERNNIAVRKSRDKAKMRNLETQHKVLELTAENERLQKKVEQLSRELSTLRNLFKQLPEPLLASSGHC
Aryl hydrocarbon receptor (Homo sapiens), sequence (P35869 whole entry, looked up): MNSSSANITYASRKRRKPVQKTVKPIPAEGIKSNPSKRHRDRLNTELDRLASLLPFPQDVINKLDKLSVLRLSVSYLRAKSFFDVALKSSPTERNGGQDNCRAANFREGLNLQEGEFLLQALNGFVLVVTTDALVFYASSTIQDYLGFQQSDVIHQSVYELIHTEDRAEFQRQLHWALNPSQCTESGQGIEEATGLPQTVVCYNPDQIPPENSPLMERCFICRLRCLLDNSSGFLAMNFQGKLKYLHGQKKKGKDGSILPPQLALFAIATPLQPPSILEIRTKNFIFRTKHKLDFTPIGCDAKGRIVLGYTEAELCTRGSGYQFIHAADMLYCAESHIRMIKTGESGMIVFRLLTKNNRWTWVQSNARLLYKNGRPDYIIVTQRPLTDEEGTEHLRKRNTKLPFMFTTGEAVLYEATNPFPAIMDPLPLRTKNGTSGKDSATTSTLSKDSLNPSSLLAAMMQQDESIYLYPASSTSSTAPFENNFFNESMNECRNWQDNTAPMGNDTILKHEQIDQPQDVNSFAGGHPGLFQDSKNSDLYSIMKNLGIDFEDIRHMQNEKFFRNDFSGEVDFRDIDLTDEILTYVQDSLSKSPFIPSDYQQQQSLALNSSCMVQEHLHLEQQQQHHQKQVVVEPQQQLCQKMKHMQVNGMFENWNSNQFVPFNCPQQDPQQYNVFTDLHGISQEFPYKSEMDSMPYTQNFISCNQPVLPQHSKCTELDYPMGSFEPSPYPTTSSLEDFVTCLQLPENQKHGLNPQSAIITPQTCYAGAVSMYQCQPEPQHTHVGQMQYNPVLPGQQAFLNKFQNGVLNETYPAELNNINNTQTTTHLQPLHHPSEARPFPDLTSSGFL
Retinoic acid receptor alpha (Homo sapiens), sequence (P10276 whole entry, looked up): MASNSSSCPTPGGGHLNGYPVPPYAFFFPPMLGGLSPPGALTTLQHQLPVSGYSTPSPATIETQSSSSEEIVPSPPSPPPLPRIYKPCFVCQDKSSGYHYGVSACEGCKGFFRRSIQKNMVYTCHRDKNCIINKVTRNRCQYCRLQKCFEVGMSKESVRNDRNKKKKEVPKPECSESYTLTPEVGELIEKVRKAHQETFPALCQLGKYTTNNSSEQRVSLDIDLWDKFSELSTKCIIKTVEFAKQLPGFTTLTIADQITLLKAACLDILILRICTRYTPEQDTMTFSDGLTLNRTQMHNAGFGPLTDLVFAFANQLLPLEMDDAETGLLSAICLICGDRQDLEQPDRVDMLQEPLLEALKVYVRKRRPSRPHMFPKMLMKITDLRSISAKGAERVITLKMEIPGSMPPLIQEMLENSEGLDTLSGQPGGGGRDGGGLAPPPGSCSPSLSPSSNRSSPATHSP

What is called AC50 is the concentration giving half of the maximal activity seen. On to `ClC1C(Cl)C(Cl)C(Cl)C(Cl)C1Cl` (stereo not drawn), for which the result in test [1], in test [2], in test [3], in test [4], in test [5] and in [6] was inactive. Besides, the molecule was called inactive in test [7], in [8], in test [9], in test [10], in [11] and in test [12]. In addition, the result in test [13], in test [14], in test [15], in test [16], in test [17] and in [18] was inactive. Moreover, the AC50 in [11] is 16 µM (active); in [12], 61.8 µM (active); in [13], 65.5 µM (active); in test [14], 116 µM (active) and 21.7 µM (active); in test [17] it was 10.5 µM (active); in test [18] it was 11 µM (active) and 5.74 µM (active).
As for `CCOC1Oc2ccc(OS(C)(=O)=O)cc2C1(C)C` (stereo not drawn), the AC50 in [19] was 46.1 µM (active); in test [11] it was 24 µM (active); in [12] it was 14.5 µM (active); in test [17], 61.4 µM (active); in test [18], 12.5 µM (active). The outcome in [1], in [2], in test [3], in test [4], in test [5] and in test [6] was inactive. For the same molecule, the call in test [7], in [9], in test [10], in test [13], in test [14] and in test [15] was inactive. The result in test [20] and in test [16] was inactive.
For the molecule `CC(C)(C)C(O)C(Oc1ccc(Cl)cc1)n1cncn1` (stereo not drawn), the outcome in test [1], in [2], in test [3], in [4], in [5] and in test [6] was inactive. Moreover, the outcome in [7], in test [8], in test [9], in test [10], in [11] and in test [12] was inactive. In addition, the call in test [13], in [14], in test [15], in test [16], in [17] and in test [18] was inactive. In addition, the AC50 in test [2] was 37.4 µM (active); in test [9], 98 µM (active); in test [11], 5.81 µM (active); in [12] it was 7.06 µM (active); in [17], 7.92 µM (active); in [18], 4.35 µM (active) and 4.55 µM (active) and 7.16 µM (active).
On to `CC(C)OC(=O)Nc1cccc(Cl)c1`, for which the molecule was called inactive in test [19], in test [1], in [2], in [3], in [4] and in test [5]. Moreover, the call in test [6], in test [7], in [8], in test [9], in test [10] and in [14] was inactive. Besides, the outcome in test [15], in test [16], in test [17] and in [18] was inactive. Further, the AC50 in [11] is 15.3 µM (active); in test [12] it was 22.5 µM (active); in [13], 34.1 µM (active).
For `COP(=O)(OC)OC=C(Cl)Cl`, the call in test [1], in [2], in test [3], in test [4], in test [6] and in test [7] was inactive. Besides, the molecule was called inactive in test [9], in test [10], in [11], in [12], in test [14] and in test [15]. In [17], the call was inactive. Further, the half-maximal activity concentration (AC50) was 76.2 µM (active) in [5], 18.4 µM (active) in [13], 67.3 µM (active) in test [20] and 50 µM (active) in [16].
